Measurements reported in PubChem BioAssay (NCATS).
Results filed as inconclusive are left out. Activity calls are given as the source filed them. Calls follow the shape of the dose curve; as a rule, active = well fitted curve in the direction sought with a large enough effect; inconclusive = small, poorly fitted or top-dose-only effect, or another doubt; inactive = no such curve, though single readings can be large; an effect the other way counts as inactive or inconclusive.

Columns and labels:
HaCat = test: Cytotoxic Profiling of Annotated Libraries Using Quantitative High-Throughput Screening (AID 1296008); settings: Five cell lines viability, CellTiter-Glo ATP luminescence, 48-72 h; max response: active compounds read low; also: nearly all actives have a fitted effect of over 60% in size
Procedure, shortened: (§1)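 Cytotoxicity was measured as CellTiter-Glo ATP luminescence, read after 10 min at room temperature. Compound treatment of the cells lasted 48 or 72 hr at 37 degrees Celsius in a qHTS format.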

KB-3-1 = test: as above; settings: Five cell lines viability, CellTiter-Glo ATP luminescence, 48-72 h; max response: active compounds read low
Procedure, shortened: as §1

NIH3T3 = test: as above; settings: Five cell lines viability, CellTiter-Glo ATP luminescence, 48-72 h; max response: active compounds read low
Procedure, shortened: as §1

C33A = test: Primary qHTS to identify gynecologic anti-cancer compounds using libraries of approved drugs and bioactive compounds (AID 1345084); settings: Gynecologic cancer cell panel viability, ATPlite luminescence, 48 h; series mostly up to 57.5 µM; also: nearly all actives have a fitted effect of over 55% in size
Procedure, shortened: (§2)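 Cytotoxicity screen measuring ATP content by luciferase luminescence. Each compound is applied at five concentrations for 48 h at 37 C with 5% CO2.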

CAOV3 = test: as above; settings: Gynecologic cancer cell panel viability, ATPlite luminescence, 48 h; series mostly up to 57.5 µM
Procedure, shortened: as §2

CASKI = test: as above; settings: Gynecologic cancer cell panel viability, ATPlite luminescence, 48 h; series mostly up to 57.5 µM
Procedure, shortened: as §2

Es-2 = test: as above; settings: Gynecologic cancer cell panel viability, ATPlite luminescence, 48 h; series mostly up to 57.5 µM
Procedure, shortened: as §2

HeLa = test: as above; settings: Gynecologic cancer cell panel viability, ATPlite luminescence, 48 h; series mostly up to 57.5 µM
Procedure, shortened: as §2

Hek293T = test: as above; settings: Gynecologic cancer cell panel viability, ATPlite luminescence, 48 h, control line for the selectivity index; series mostly up to 57.5 µM
Procedure, shortened: as §2

JEG-3 = test: as above; settings: Gynecologic cancer cell panel viability, ATPlite luminescence, 48 h; series mostly up to 57.5 µM
Procedure, shortened: as §2

OV90 = test: as above; settings: Gynecologic cancer cell panel viability, ATPlite luminescence, 48 h; series mostly up to 57.5 µM
Procedure, shortened: as §2
% is scaled to controls: 0 for no effect and ±100 for the full control effect.

C[C@@H]1O[C@@H](O[C@H]2[C@H](O)[C@@H](O[C@@H]3O[C@H](CO)[C@@H](O)[C@H](O[C@@H]4O[C@H](CO)[C@@H](O)[C@H](O)[C@H]4O)[C@H]3O)[C@H](O[C@H]3CC[C@@]4(C)C(=CC[C@@H]5C4CC[C@@]4(C)C5C[C@@H]5OC6(CC[C@@](C)(CO[C@@H]7O[C@H](CO)[C@@H](O)[C@H](O)[C@H]7O)O6)[C@@H](C)[C@@H]54)C3)O[C@@H]2CO)[C@H](O)[C@H](O)[C@H]1O (stereo partly drawn)
inactive: max response (HaCat) -19% | max response (KB-3-1) 4.11% | max response (NIH3T3) 3.35% | activity change, negative = cytotoxicity (C33A) 0.269% [at 6.55 µM] | activity change, negative = cytotoxicity (CAOV3) -0.0617% [at 6.55 µM] | activity change, negative = cytotoxicity (CASKI) -1.1% [at 6.55 µM] | activity change, negative = cytotoxicity (Es-2) -0.893% [at 6.55 µM] | activity change, negative = cytotoxicity (HeLa) -3.62% [at 6.55 µM] | activity change, negative = cytotoxicity (Hek293T) 9.02% [at 6.55 µM] | activity change, negative = cytotoxicity (JEG-3) -5.56% [at 6.55 µM] | activity change, negative = cytotoxicity (OV90) 1.28% [at 6.55 µM]

CC1=CC(=O)CC(C)(C)[C@@]1(O)CC[C@@H](C)O[C@@H]1O[C@H](CO)[C@@H](O)[C@H](O)[C@H]1O
inactive: max response (HaCat) -28.9% | max response (KB-3-1) 1.23% | max response (NIH3T3) 0.984% | Potency (C33A) | Potency (CAOV3) | Potency (CASKI) | Potency (Es-2) | Potency (HeLa) | Potency (Hek293T) | Potency (JEG-3) | Potency (OV90)

C=C1C(O)C[C@@H]2C(C(=O)O)=CO[C@@H](O[C@@H]3O[C@H](CO)[C@@H](O)[C@H](O)[C@H]3OC(=O)c3ccc(O)cc3)[C@H]12 (stereo partly drawn)
inactive: max response (HaCat) 0.151% | outcome (KB-3-1) | max response (NIH3T3) 4.25% | Potency (C33A) | Potency (CAOV3) | Potency (CASKI) | Potency (Es-2) | Potency (HeLa) | Potency (Hek293T) | Potency (JEG-3) | Potency (OV90)

Cc1cc(C)nc(NS(=O)(=O)c2ccc(NC(=S)NC(=O)COc3ccc(Br)cc3Cl)cc2)n1
inactive: max response (HaCat) -3.13% | max response (KB-3-1) 8.68% | max response (NIH3T3) -1.58% | Potency (C33A) | Potency (CAOV3) | Potency (CASKI) | Potency (Es-2) | Potency (HeLa) | Potency (Hek293T) | Potency (JEG-3) | Potency (OV90)

COC(=O)c1cc(OC)c(O[C@@H]2O[C@@H](C)[C@H](O)[C@@H](O)[C@H]2O)c(OC)c1
inactive: max response (HaCat) -17.1% | max response (KB-3-1) 4.85% | max response (NIH3T3) 2.7% | Potency (C33A) | Potency (CAOV3) | Potency (CASKI) | Potency (Es-2) | Potency (HeLa) | Potency (Hek293T) | Potency (JEG-3) | Potency (OV90)

COc1cc2c(cc1OC)CC(=O)N(CCCNC[C@H]1Cc3cc(OC)c(OC)cc31)CC2
inactive: max response (HaCat) -2.44% | outcome (KB-3-1) | max response (NIH3T3) -0.121% | Potency (C33A) | Potency (CAOV3) | Potency (CASKI) | Potency (Es-2) | Potency (HeLa) | Potency (Hek293T) | Potency (JEG-3) | Potency (OV90)

C=C(C(=O)O)C1CCC2(C)CCC(O)C(C)(O)C2C1 (stereo not drawn)
inactive: max response (HaCat) -8.51% | max response (KB-3-1) 1.37% | max response (NIH3T3) -18.2% | Potency (C33A) | Potency (CAOV3) | Potency (CASKI) | Potency (Es-2) | Potency (HeLa) | Potency (Hek293T) | Potency (JEG-3) | Potency (OV90)

CC12CCC3c4ccc(OC5OC(C(=O)O)C(O)C(O)C5O)cc4CCC3C1CCC2O (stereo not drawn)
inactive: max response (HaCat) 0.389% | outcome (KB-3-1) | max response (NIH3T3) 3.14% | Potency (C33A) | Potency (CAOV3) | Potency (CASKI) | Potency (Es-2) | Potency (HeLa) | Potency (Hek293T) | Potency (JEG-3) | Potency (OV90)

C=C(C(=O)O)C1CCC2(C)CCC(O)C(=C)C2C1 (stereo not drawn)
inactive: max response (HaCat) -10.5% | outcome (KB-3-1) | max response (NIH3T3) -5.34% | Potency (C33A) | Potency (CAOV3) | Potency (CASKI) | Potency (Es-2) | Potency (HeLa) | Potency (Hek293T) | Potency (JEG-3) | Potency (OV90)

CC(C)CN(C[C@@H](O)[C@H](Cc1ccccc1)NC(=O)O[C@@H]1CO[C@H]2OCC[C@H]21)S(=O)(=O)c1ccc(N)cc1
inactive: max response (HaCat) -6.53% | max response (KB-3-1) -3.21% | max response (NIH3T3) -1.09% | Potency (C33A) | Potency (CAOV3) | Potency (CASKI) | Potency (Es-2) | Potency (HeLa) | Potency (Hek293T) | Potency (JEG-3) | Potency (OV90)

Cc1ccc(NC(=O)C(=O)NC2CC(C)(C)NC(C)(C)C2)cc1
inactive: max response (HaCat) -22.4% | max response (KB-3-1) -0.25% | max response (NIH3T3) -7% | Potency (C33A) | Potency (CAOV3) | Potency (CASKI) | Potency (Es-2) | Potency (HeLa) | Potency (Hek293T) | Potency (JEG-3) | Potency (OV90)

CC1=C2C3OC(=O)C(C)C3(O)CCC2(C)CCC1O (stereo not drawn)
inactive: max response (HaCat) -12.8% | max response (KB-3-1) 5.71% | max response (NIH3T3) -16.2% | Potency (C33A) | Potency (CAOV3) | Potency (CASKI) | Potency (Es-2) | Potency (HeLa) | Potency (Hek293T) | Potency (JEG-3) | Potency (OV90)

C/C=C(\C)C(=O)O[C@H]1[C@@H](O[C@]2(COC(=O)CC(C)C)O[C@H](COC(=O)C(C)CC)[C@@H](OC(C)=O)[C@@H]2O)O[C@H](COC(C)=O)[C@@H](O)[C@@H]1O (stereo partly drawn)
inactive: max response (HaCat) 1.55% | max response (KB-3-1) 6.8% | max response (NIH3T3) -0.857% | Potency (C33A) | Potency (CAOV3) | Potency (CASKI) | Potency (Es-2) | Potency (HeLa) | Potency (Hek293T) | Potency (JEG-3) | Potency (OV90)
